# Sampled rows, rich in hits. Any-hit rate of the full collection: about 0.9%.
# CtBP-E1A inh: CtBP/E1A binding inhibition. AlphaScreen GST-E1A/His-CtBP binding, 1536-well; active compounds read low. activity change, % (test concentration not listed). actives 0.49% (n = 340,000). AID 651724; in the data active means activity change below about -65%; inconclusive means mostly about -30% to -63%
#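 AlphaScreen with 125 nM GST-E1A and 125 nM His-CtBP (5X stocks) in Tris pH 8.0, 300 mM NaCl, BSA, Tween 20, TCEP. Compounds preincubated 2 h at 37 deg C, then glutathione donor/nickel acceptor beads added for 1 h at 37 deg C in dark.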
# Eya2 inh: blocks the phosphatase activity of human Eya2; O00167; recombinant Eya2, OMFP fluorescence dephosphorylation (OMFP is methylfluorescein phosphate); Potency, µM (titrated, usually from 76.9 µM), for inactives: at the highest dose activity, negative = inhibition, hits mostly inhibitors; actives 0.006% (n = 330,000); further: potency means the concentration at half of the fitted maximal effect
#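 Eya2 protein (added as 0.2 uM solution) was preincubated with compound for 10 min at ambient temperature in 50 mM HEPES pH 7.5, 50 mM NaCl, 5 uM MgCl2, 0.05% BSA, 1 mM DTT. OMFP (added at 50 uM) then reacted 10 min; fluorescence read at 485/525 nm.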
# L3MBTL1 block: inhibitors of human L3MBTL1 | AlphaScreen L3MBTL1–H3K9me1 peptide binding | Potency, µM (highest dose often 57.1 µM), inactives show at the highest dose activity, negative = inhibition, usual class: inhibitors | actives 0.66% (n = 230,000) | Q9Y468; further: potency means the concentration at half of the fitted maximal effect; nearly all actives have a fitted effect of over 60% in size
#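 AlphaScreen proximity signal between nickel-chelate acceptor and streptavidin donor beads (final 10 ug/mL) reports binding of 50 nM L3MBTL1 to 75 nM biotin-H3 K9me1 peptide; complex incubated with compounds 30 min at room temperature; cefsulodin titration as control.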
# B2AR arrestin: recruits beta-arrestin to the human beta2-adrenergic receptor. P07550. Potency, µM (top dose mostly 46.1 µM), without a hit: top-dose activation, most hits filed as activators. beta-arrestin recruitment to beta2AR, cell-based reporter. actives 0.02% (n = 330,000);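 further: potency means the concentration at half of the fitted maximal effect; 0% = DMSO controls and full agonism = EC100 isoproterenol or metaproterenol; nearly all actives have a fitted effect of over 65% in size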
# Six1-Eya2 blk: inhibitors of human Six1/Eya2 interaction; activity change, % (test concentration not listed); actives 0.56% (n = 360,000); Q15475+O00167; AlphaScreen GST-Six1/His-Eya2 binding, biochemical; active compounds read low; AID 651725; in the data active means activity change below about -65%; inconclusive means mostly about -30% to -63%
# Target sequence (O00167 whole entry, looked up): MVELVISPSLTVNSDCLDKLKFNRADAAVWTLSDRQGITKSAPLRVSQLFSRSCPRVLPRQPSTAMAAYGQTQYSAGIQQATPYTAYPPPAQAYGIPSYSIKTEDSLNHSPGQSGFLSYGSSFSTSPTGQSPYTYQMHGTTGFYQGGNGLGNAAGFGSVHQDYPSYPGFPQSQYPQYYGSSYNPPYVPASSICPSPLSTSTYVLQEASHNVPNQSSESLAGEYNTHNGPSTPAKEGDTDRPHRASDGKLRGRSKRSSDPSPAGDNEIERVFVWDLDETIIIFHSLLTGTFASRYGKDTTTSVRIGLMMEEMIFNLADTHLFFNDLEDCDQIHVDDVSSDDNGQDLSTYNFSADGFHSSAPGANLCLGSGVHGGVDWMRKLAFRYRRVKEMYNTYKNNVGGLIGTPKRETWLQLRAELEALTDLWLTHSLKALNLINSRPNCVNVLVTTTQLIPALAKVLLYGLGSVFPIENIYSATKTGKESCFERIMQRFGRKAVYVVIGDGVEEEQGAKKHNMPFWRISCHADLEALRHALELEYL
# Target sequence (Q15475 whole entry, looked up): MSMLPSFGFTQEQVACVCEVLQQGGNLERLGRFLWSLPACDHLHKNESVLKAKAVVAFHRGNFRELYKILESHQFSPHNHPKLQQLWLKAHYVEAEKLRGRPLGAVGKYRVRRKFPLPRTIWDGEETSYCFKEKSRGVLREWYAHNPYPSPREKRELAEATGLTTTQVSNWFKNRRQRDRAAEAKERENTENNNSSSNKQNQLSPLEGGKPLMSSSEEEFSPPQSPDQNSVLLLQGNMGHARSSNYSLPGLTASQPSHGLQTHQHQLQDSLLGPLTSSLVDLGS
#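 Six1/Eya2 binding was read as AlphaScreen signal after compounds were pinned into GST-Six1 plus His-tagged Eya2 (5X stock 250/500 nM) in pH 8.0 Tris/NaCl/TCEP buffer, beads added, then incubated 1 h, 37 C, dark.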
# * marks the source's active call; other numbers are inactive results; ? = inconclusive; nt = no result given; [ ] = another dose, or the depositor's remark. Unless noted, the call rests on the fitted dose curve; in most records, active means well fitted curve in the direction sought with a large enough effect; inconclusive means small, poorly fitted or top-dose-only effect, or another doubt; inactive means no such curve, though single readings can be large; an effect the other way counts as inactive or inconclusive. Unless noted, on the % scale 0 is the no-effect control and ±100 the full control effect.
SMILES,CtBP-E1A inh,Eya2 inh,L3MBTL1 block,B2AR arrestin,Six1-Eya2 blk
COc1ccccc1/C=C/C=N/n1c(-c2n[nH]c3c2CCC3)n[nH]c1=S,nt,18%,-20%,-1%,-9
O=C(O)c1cc(-c2ccc(/C=C3\NC(=O)N(c4ccc(Cl)cc4)C3=O)o2)ccc1Cl,nt,-4%,7.9µM*,0%,-19
CCc1ccccc1Nc1nn2c(=O)c3ccc(C(=O)NCc4ccccn4)cc3nc2s1,-79*,?,nt,0%,?
CCCCCOc1ccc(NC(=O)CSc2cccc3cccnc23)cc1,-95*,1%,-15%,?,-92*
COC(=O)c1ccc(CNC(=O)COC(=O)c2cc(Cl)ccc2O)cc1,nt,-2%,0%,0%,-6
O=C(Nc1ncccc1O)c1ccc2c(c1)OCCO2,0,-20%,-21%,-1%,-6
Cn1c(N)c(C(=O)CSc2ncn[nH]2)c(=O)n(C)c1=O,-19,0%,7%,8%,-19
Cc1ccc(C(=O)N/N=C/c2ccc(-c3cccc(Cl)c3)o2)cn1,-1,-12%,-6%,-1%,-27
COc1cc2[nH]c(C)c(-c3ccccc3)c(=O)c2cc1Cl,0,nt,nt,nt,0
CCN(CC(=O)Nc1ccc(NC(C)=O)cc1)C(=O)C1(c2ccccc2)CC1,3,0%,5%,0%,9
CCOC(=O)c1cnc(-n2nc(C)cc2C)nc1Nc1ccc(N(C)C)cc1,-6,6%,3.2µM*,0%,-20
Oc1[nH]c2ccccc2c1N=Nc1ccccn1,6,nt,nt,nt,0
O=C(Nc1ccc2ccccc2c1)c1ccc2[nH]c(=O)c(=O)[nH]c2c1,-85*,-26%,nt,-1%,?
C/C(=N\NC(=O)c1ccc(F)cc1)c1ccccn1,nt,8%,nt,4%,-92*
O=c1c2ccccc2nc2c3ccccc3c(NCCO)nn12,-71*,17%,1%,0%,-69*
CSC(=S)NN=C(C)c1cccc(C)n1,-93*,nt,nt,nt,-91*
CNc1cccc2c1C(=O)c1ccccc1C2=O,-3,2%,8.9µM*,0%,-87*
O=C(O)COc1ccccc1/C=N/NC(=O)c1cc(-c2ccc(Cl)cc2)nc2ccccc12,-81*,-7%,nt,0%,-80*
CN(C)c1ccc(C(=O)C(O)c2ccccc2)cc1 (stereo unspecified),5,-14%,5%,0%,2
O=C(O)c1cc(N=Nc2c(O)ccc3ccccc23)cc(C(=O)O)c1,-10,-3%,-6%,0%,-8
O=C(NNc1c2ccccc2nc2ccccc12)c1ccccc1O,-73*,-9%,-26%,-1%,?
CN(C)c1ccc(C=C2C=CC=C2)cc1,-27,nt,nt,nt,-66*
Cc1cc(Nc2ccccc2C(=O)O)n(-c2ccc([N+](=O)[O-])cc2)n1,nt,1%,-9%,0%,-81*
CCOC(=O)[C@]12CCCC=C1N(Cc1ccc3c(c1)OCO3)C(=O)[C@H](CC(=O)NCCc1ccccc1OC)C2,-3,nt,nt,nt,-7
CCS(=O)(=O)Nc1cccc(-c2ccc3nnc(-c4cccnc4)n3n2)c1,-85*,4%,nt,3%,-67*
SMILES,CtBP-E1A inh,Eya2 inh,L3MBTL1 block,B2AR arrestin,Six1-Eya2 blk
CCOc1ccccc1OCCCC(=O)N1CCN(S(=O)(=O)c2ccccc2C#N)CC1,-1,nt,nt,nt,3
CN(C)CCn1nnnc1SCC1=C(C(=O)O)N2C(=O)[C@@H](NC(=O)Cc3csc(N)n3)[C@H]2SC1,-18,-9%,28µM*,0%,-23
CN(C)c1ccc(N=C/C=C2/N(C)c3ccccc3C2(C)C)cc1,nt,-4%,?,2%,-68*
Cc1nnc(SCC(=O)Nc2nccs2)s1,2,-3%,-17%,0%,4
Oc1[nH]c2ccc(Br)cc2c1N=NC(=S)N1CCOCC1,?,-15%,?,1%,-78*
CCC(c1nnc(SCC(=O)Nc2cc(C)on2)o1)N(C)C (stereo unspecified),-91*,-1%,-12%,0%,?
CCOc1cccc(-c2nn3c(-c4cc(C)[nH]n4)nnc3s2)c1,-71*,4%,-3%,0%,?
O=C(NNC(=O)c1cc(S(=O)(=O)N2CCOCC2)c(Cl)cc1Cl)c1ccccc1F,-87*,-2%,5%,0%,-66*
O=C1C=C(NC2CCCC2)CC(c2ccccc2)C1 (stereo unspecified),nt,-23%,22%,3.5µM*,-1
Nc1ccc(N=Nc2ccccc2)c2ccccc12,-25,?,32µM*,0%,-16
O=C(N/N=C/c1cc(Br)cc(Br)c1O)c1ccncc1,-93*,6%,25µM*,0%,-80*
O=C1C2=C(C(=O)c3ccccc31)C1O[C@](c3ccsc3)(Cc3ccccc31)O2,nt,7%[15.4 µM],nt,0%[9.22 µM],nt
CCCCN1C(=O)C(=O)N(CC(=O)Nc2ccccc2C(=O)OCC)C1=O,-98*,19%,nt,-1%,0
COc1ccc2[nH]c3c(N4CCN(Cc5ccc6c(c5)OCO6)CC4)ncnc3c2c1,?,-2%,-4%,3%,-65*
O=C(c1cccc(Cl)c1)c1nn(-c2ccccc2)c(=O)cc1C(F)(F)F,-73*,4%,-2%,1%,?
Cc1ccccc1S(=O)(=O)NC(=O)C1(C)CCN1C(=O)C1(c2ccc(Cl)cc2)CCC1 (stereo unspecified),4,nt,nt,nt,6
CCc1noc(C)c1C(=O)Nc1nnc(C(CC)CC)s1,-9,-1%,-7%,0%,11
Cc1ccc(NC(=O)NC2CCCCCCC2)cc1,1,2%,nt,-1%,-6
COc1cc(NCCCCCCN)c2ncccc2c1OC,-71*,nt,nt,nt,?
Nc1ncnc2c1nc(Br)n2C1OC2COP(=O)(O)O[C@@H]2C1O (stereo partly specified),nt,3%,nt,nt,nt
COc1cccc(N2C(=NC(=O)CCc3ccccc3)SC3CS(=O)(=O)CC32)c1 (stereo unspecified),2,10%,nt,0%,1
O=C(Nc1ccc2nc3n(c(=O)c2c1)CCCC3)c1cccc([N+](=O)[O-])c1,0,5%,9%,0%,-66*
Cc1c(O)c2ccccc2n(-c2ccccc2)c1=O,5,nt,nt,nt,1
COc1ccccc1C(CNC(=O)C(CCSC)NC(=O)c1ccccc1Cl)N1CCCC1 (stereo unspecified),6,nt,nt,nt,-2
O=C(NC(=S)NNC(=O)c1ccccc1O)c1ccc([N+](=O)[O-])cc1,nt,-6%,nt,0%,-86*
